Our source for the growth values is PubChem BioAssay (NCI).

Compounds without any hit were thinned out: in the full panel of roughly 83,000, 20% have a hit.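 In brief: 96-well plates, 48 h treatment, single concentration, percent growth endpoint.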 A number with no mark means an inactive call. Calls of active or inactive are those of the source. Rule for the calls: active = growth percent below 10; inactive = the rest.

Test systems include DU-145 prostate; K-562 leukemia; MALME-3M melanoma; MDA-MB-231 breast; RXF 393 renal; SF-268 CNS; SF-295 CNS; SF-539 CNS; UACC-257 melanoma; HCT-15 colon; HT29 colon; SNB-75 CNS; SNB-19 CNS; U251 CNS; PC-3 prostate; SK-MEL-5 melanoma; UACC-62 melanoma; LOX IMVI melanoma; SK-MEL-28 melanoma.
Holding throughout (assay): NCI-60 one-dose screen, 48 h (100 = growth as untreated, 0 = no growth, -100 = all killed)
Holding throughout (settings): 10 µM unless noted

As for `COc1ccc(C2=Nc3c(N)nc(N)nc3NC(c3cccc(Nc4ccnc5cc(C(F)(F)F)ccc45)c3)C2)cc1` (configuration not stated), the growth was 75.5% in the test with DU-145 prostate; 13.2% in the test with K-562 leukemia; 78.3% in the test with MALME-3M melanoma; 70.8% in the test on MDA-MB-231 breast; 54% in the test on RXF 393 renal; 69.7% in the test on SF-268 CNS. Also, the growth in the test on SF-295 CNS was 78.9%; in the test on SF-539 CNS, 87.1%; with UACC-257 melanoma it was 87.8%; with HCT-15 colon, 36.6%; in the test with HT29 colon, 30.4%; in the test on SNB-75 CNS, 65.6%. The growth with SNB-19 CNS is 73.1%; with U251 CNS it was 60.4%; in the test with PC-3 prostate, 48.4%; in the test on SK-MEL-5 melanoma, 61.4%; in the test with UACC-62 melanoma it was 88.9%; in the test with LOX IMVI melanoma, 65.3%. The growth in the test on SK-MEL-28 melanoma is 91.5%.
With `O=S(=O)(NCCNc1nccc(-c2c(-c3ccc(F)c(O)c3)nc3occn23)n1)c1ccc(Cl)cc1`, the growth in the test on DU-145 prostate is 90.9%; in the test on K-562 leukemia, 73.8%; in the test on MALME-3M melanoma it was 2.05% (active); with MDA-MB-231 breast it was 60%; with RXF 393 renal, 57.5%; with SF-268 CNS it was 80.5%. For the same compound, the growth with SF-295 CNS is 97.4%; in the test with SF-539 CNS, 102%; in the test on UACC-257 melanoma, 41.6%; with HCT-15 colon, 98.9%; with HT29 colon it was 92.3%; with SNB-75 CNS, 85.2%. In addition, the growth is 101% in the test on SNB-19 CNS; 93.9% with U251 CNS; 79.8% in the test on PC-3 prostate; 60.9% in the test on SK-MEL-5 melanoma; 23.9% in the test on UACC-62 melanoma; 45.5% in the test with LOX IMVI melanoma. In the test on SK-MEL-28 melanoma, the growth was 40.1%.
As for `CCN(CC)c1ccc(\C=N/N=C(N)/C(N)=N\N=C/c2ccc(N(CC)CC)cc2)cc1`, the growth is 110% in the test with DU-145 prostate; 99.3% with K-562 leukemia; 93.9% with MALME-3M melanoma; 112% in the test with MDA-MB-231 breast; 109% with RXF 393 renal; 105% in the test on SF-268 CNS. Further, the growth is 98.9% with SF-295 CNS; 107% with SF-539 CNS; 104% in the test on UACC-257 melanoma; 92.4% in the test with HCT-15 colon; 99.2% in the test with HT29 colon; 93% in the test with SNB-75 CNS. Moreover, the growth with SNB-19 CNS was 113%; in the test with U251 CNS, 97.9%; in the test on PC-3 prostate, 97.1%; in the test on SK-MEL-5 melanoma, 97.1%; with UACC-62 melanoma it was 104%; in the test on LOX IMVI melanoma, 101%. The growth with SK-MEL-28 melanoma is 105%.
With `CCOc1nc(-c2ccccc2)cc2c(O)c(C(=O)N/N=C/c3ccccc3)[nH]c(=O)c12`, the growth in the test with DU-145 prostate is 115%; in the test with K-562 leukemia, 48.2%; with MALME-3M melanoma, 136%; in the test on MDA-MB-231 breast it was 117%; in the test on RXF 393 renal, 119%; in the test with SF-268 CNS, 106%. Besides, the growth in the test with SF-295 CNS was 134%; in the test with SF-539 CNS, 112%; with UACC-257 melanoma, 101%; in the test on HCT-15 colon it was 104%; with HT29 colon it was 105%; with SNB-75 CNS, 122%. For the same compound, the growth in the test with SNB-19 CNS was 105%; with U251 CNS it was 106%; in the test with PC-3 prostate, 93.5%; in the test with SK-MEL-5 melanoma it was 102%; in the test on UACC-62 melanoma, 103%; in the test with LOX IMVI melanoma it was 109%. The growth with SK-MEL-28 melanoma is 114%.
Regarding `O=C(c1ccccc1)c1ccc(C2CCCCC2)cc1`, the growth in the test on DU-145 prostate is 106%; in the test on K-562 leukemia, 103%; in the test on MALME-3M melanoma it was 87.4%; in the test on MDA-MB-231 breast, 102%; with RXF 393 renal, 100%; in the test with SF-268 CNS, 100%. The growth is 94.3% in the test with SF-295 CNS; 102% with SF-539 CNS; 105% in the test with UACC-257 melanoma; 91.5% in the test on HCT-15 colon; 91.5% with HT29 colon; 97.5% with SNB-75 CNS. Also, the growth in the test with SNB-19 CNS is 86.7%; in the test on U251 CNS it was 88.9%; in the test with PC-3 prostate, 103%; in the test with SK-MEL-5 melanoma, 96.6%; in the test with LOX IMVI melanoma it was 94.6%; in the test on SK-MEL-28 melanoma, 103%.
As to `O=C(Nc1nc2ccccc2s1)c1ccc(F)cc1`, the growth in the test with DU-145 prostate is 108%; in the test on K-562 leukemia, 90%; in the test on MALME-3M melanoma, 96.2%; in the test with MDA-MB-231 breast, 95.5%; with RXF 393 renal it was 107%; in the test with SF-268 CNS it was 114%. Further, the growth is 103% in the test with SF-295 CNS; 102% with SF-539 CNS; 108% with UACC-257 melanoma; 85.5% in the test with HCT-15 colon; 108% with HT29 colon; 96.7% in the test with SNB-75 CNS. Moreover, the growth in the test with SNB-19 CNS was 126%; with U251 CNS, 99.7%; with PC-3 prostate, 96.6%; in the test on SK-MEL-5 melanoma it was 91.3%; with UACC-62 melanoma it was 89.5%; in the test on LOX IMVI melanoma it was 101%. The growth in the test with SK-MEL-28 melanoma is 114%.
Consider `Cc1ccc(NC(=O)Cn2cc(CN3CCN(c4ccnc5cc(Cl)ccc45)CC3)nn2)cc1`, for which the growth with DU-145 prostate is 102%; with K-562 leukemia it was 63.8%; in the test on MALME-3M melanoma, 100%; with MDA-MB-231 breast it was 77.1%; in the test with RXF 393 renal it was 88.5%; in the test with SF-268 CNS, 80.1%. The growth in the test with SF-295 CNS was 86.3%; with SF-539 CNS it was 98.7%; in the test with UACC-257 melanoma, 103%; in the test on HCT-15 colon, 84.7%; with HT29 colon, 105%; with SNB-75 CNS it was 70.7%. Further, the growth in the test with SNB-19 CNS is 89.2%; in the test with U251 CNS, 89.4%; in the test with PC-3 prostate, 63.1%; in the test with SK-MEL-5 melanoma, 77.7%; in the test on UACC-62 melanoma, 77.7%; in the test on LOX IMVI melanoma, 82.4%. Also, the growth with SK-MEL-28 melanoma was 104%.
Take `COc1ccccc1N1CCCCC1`: the growth in the test with DU-145 prostate is 110%; with K-562 leukemia, 93.5%; with MALME-3M melanoma, 94.6%; in the test on MDA-MB-231 breast, 99.9%; in the test on RXF 393 renal, 133%; in the test on SF-268 CNS, 108%. Besides, the growth was 98.9% in the test on SF-295 CNS; 94.3% in the test with SF-539 CNS; 108% in the test on UACC-257 melanoma; 102% with HCT-15 colon; 101% in the test with HT29 colon; 99.4% with SNB-75 CNS. In addition, the growth was 95.2% with SNB-19 CNS; 108% in the test with U251 CNS; 98.8% with PC-3 prostate; 108% with SK-MEL-5 melanoma; 96.3% in the test with UACC-62 melanoma; 100% with LOX IMVI melanoma. Besides, in the test with SK-MEL-28 melanoma, the growth was 102%.
Regarding `Cc1cc(=O)n(C(=O)Nc2ccccc2Cl)c2cc(O)ccc12`, the growth is 108% with DU-145 prostate; 109% in the test with K-562 leukemia; 93% with MALME-3M melanoma; 101% with MDA-MB-231 breast; 109% in the test with RXF 393 renal; 95.8% with SF-268 CNS. The growth in the test on SF-295 CNS was 101%; with SF-539 CNS, 97.8%; in the test with UACC-257 melanoma it was 96.5%; with HCT-15 colon, 107%; in the test with HT29 colon, 108%; with SNB-75 CNS it was 93.7%. For the same compound, the growth with SNB-19 CNS was 97%; in the test on U251 CNS, 98.6%; in the test on PC-3 prostate it was 93.6%; with SK-MEL-5 melanoma, 101%; in the test with UACC-62 melanoma, 101%; in the test with LOX IMVI melanoma, 99.1%. In addition, the growth with SK-MEL-28 melanoma was 107%.
For `COC(=O)C1Cc2ccccc2CN1C(=O)c1ccc2c(c1)Cc1ccccc1-2` (configuration not stated), the growth in the test on DU-145 prostate is 59.8% [50 µM]; in the test on K-562 leukemia, 21.2% [50 µM]; in the test with MALME-3M melanoma it was 17.7% [50 µM]; in the test on MDA-MB-231 breast it was 42.3% [50 µM]; with RXF 393 renal, 51.2% [50 µM]; with SF-268 CNS, 49.3% [50 µM]. Also, the growth was 30.2% [50 µM] in the test with SF-295 CNS; 70.1% [50 µM] in the test on SF-539 CNS; 29% [50 µM] with UACC-257 melanoma; 22.4% [50 µM] with HCT-15 colon; 23.1% [50 µM] in the test with HT29 colon; 60.8% [50 µM] with SNB-75 CNS. The growth in the test with SNB-19 CNS was 43.7% [50 µM]; in the test with U251 CNS, 32.3% [50 µM]; with PC-3 prostate it was 21.2% [50 µM]; in the test on SK-MEL-5 melanoma it was -39.9% [50 µM] (active); with UACC-62 melanoma, 33.3% [50 µM]; in the test with LOX IMVI melanoma, 35.8% [50 µM]. In the test with SK-MEL-28 melanoma, the growth was 47.8% [50 µM].
For the compound `CCN1CCN(C(=O)[C@]23CCC(C)(C)C[C@@H]2C2=CC[C@@H]4[C@@]5(C)CCC(=O)C(C)(C)[C@@H]5CC[C@@]4(C)[C@]2(C)CC3)CC1`, the growth with DU-145 prostate was 76.6%; in the test with K-562 leukemia, 21.1%; in the test with MALME-3M melanoma it was 40.5%; in the test with MDA-MB-231 breast, 56.5%; in the test with RXF 393 renal, 61%; in the test with SF-268 CNS it was 41.5%. Moreover, the growth was 76.3% with SF-295 CNS; 48.9% in the test on SF-539 CNS; 32.8% in the test on UACC-257 melanoma; 33.6% in the test on HCT-15 colon; 8.29% (active) with HT29 colon; 15.6% with SNB-75 CNS. Also, the growth is 71.1% in the test on SNB-19 CNS; 46.8% in the test with U251 CNS; 26.1% in the test on PC-3 prostate; 49.2% in the test with SK-MEL-5 melanoma; 43.8% in the test on LOX IMVI melanoma; 64.3% with SK-MEL-28 melanoma.
